Records with an inconclusive call do not appear. Activity calls are given as the source filed them. Calls come from the whole dose curve; as a rule, active = well fitted inhibition curve with a large enough effect; inconclusive = small, poorly fitted or top-dose-only effect; inactive = flat fitted curve, though single readings scatter.
Molecular target: Glutathione peroxidase 1 (Homo sapiens) (UniProt P07203)
Assay: Primary qHTS Assay for Inhibitors of Recombinant Selenoprotein Glutathione Peroxidase 1 (GPX1) (AID 1845191); note: nearly all actives have a fitted effect of over 65% in size
Settings: recombinant GPX1, GR-coupled NADPH fluorescence, 15 min; series mostly up to 48.8 µM; activity, negative = inhibition: at the top concentration
Summary of the method: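 Recombinant GPX1 (10 nM final) was preincubated with compound for 30 min at room temperature, then reacted with 1 mM GSH, 0.5 mM CHP, 0.5 mM NADPH and 100 nM glutathione reductase; NADPH fluorescence (340/450 nm) was read at 0 and 15 min.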
% is set by controls: 0 for no effect and ±100 for the full control effect.

Chain of Glutathione peroxidase 1 (Homo sapiens) (P07203 whole entry, looked up): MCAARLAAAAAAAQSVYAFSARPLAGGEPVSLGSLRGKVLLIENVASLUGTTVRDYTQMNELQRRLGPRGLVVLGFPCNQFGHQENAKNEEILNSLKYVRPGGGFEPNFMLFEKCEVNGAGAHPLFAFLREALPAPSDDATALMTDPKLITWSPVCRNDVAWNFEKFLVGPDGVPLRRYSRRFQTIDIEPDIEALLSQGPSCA

CN(NC(=O)CC(=O)NN(C)C(=S)c1ccccc1)C(=S)c1ccccc1 was tested. Which Potency did it give?
The Potency was “inactive”.

CC(=O)N(O)CCCCCN1C(=O)CCC1=O was tested. Which “outcome” value did it give?
The value was “inactive”.

Which “outcome” value does the source give for CCOC(=O)c1c(C)nn(-c2cccc([N+](=O)[O-])c2)c1C here?
The value was “inactive”.

CC(/C=C/C1(O)C2(C)COC1(C)CC(=O)C2)O[C@@H]1O[C@H](CO)[C@@H](O)[C@H](O)[C@H]1O (stereo partly drawn) was tested. Which “outcome” value did it give?
Its value is “inactive [at 27.7 µM]”.

With O=C(/C=C/c1ccc(O)cc1)O[C@H]1[C@@H]2C=CO[C@@H](O[C@@H]3O[C@H](CO)[C@@H](O)[C@H](O)[C@H]3O)[C@@H]2[C@@]2(CO)O[C@@H]12 as the compound, how does the “outcome” value read?
Its value is “inactive [at 27.7 µM]”.

CC(C#N)C(C)O[C@@H]1O[C@H](CO)[C@@H](O)[C@H](O)[C@H]1O (stereo partly drawn) was tested. Which “activity, negative = inhibition” value did it give?
The value was -3.56% (inactive).

How did the “activity, negative = inhibition” value turn out when CC1(C)CCC[C@@]2(C)[C@H]1[C@H](O)C=C1COC(=O)[C@@]12O was run?
Its value is 1.37% (inactive).

CNC(=O)c1ccc(Nc2ncc(C(F)(F)F)c(NCc3nccnc3N(C)S(C)(=O)=O)n2)cc1 was tested. Which Potency did it give?
Its Potency is “inactive”.

Which “outcome” value does the source give for COc1cc(COC2OC(CO)C(O)C(O)C2O)cc(OC)c1O (stereo not drawn) here?
The value was “inactive [at 27.7 µM]”.

Which “activity, negative = inhibition” value does the source give for C[C@H]1[C@H](C)CC[C@]2(C(=O)O[C@@H]3O[C@H](CO)[C@@H](O)[C@H](O)[C@H]3O)CC[C@]3(C(=O)O)C(=CCC4[C@@]5(C)CC[C@H](O[C@@H]6O[C@H](CO)[C@@H](O)[C@H](O)[C@H]6O)C(C)(C)C5CC[C@]43C)[C@H]12 (stereo partly drawn) here?
Its value is 1.98% [at 15.3 µM] (inactive).

COC(=O)C12C(=O)C(C)=C(O)C1(C)C(C)=CC1C34CCC(OC3=O)C(C)(C)C4CCC12C (stereo not drawn) was tested. Which “outcome” value did it give?
Its value is “inactive [at 27.7 µM]”.

Which “activity, negative = inhibition” value does the source give for O=c1c2ccccc2nc2n1CCC2O (stereo not drawn) here?
The value was 1.21% (inactive).

How did the “activity, negative = inhibition” value turn out when CC(=O)NC(CCC(=O)O)C(=O)NCCc1ccc(O)cc1 (stereo not drawn) was run?
Its value is -0.291% (inactive).

For C=C(C)[C@@H]1CC[C@](C)(O)[C@@H](OC(=O)c2ccccc2)C1, which “outcome” value is on record?
Its value is “inactive”.

How did the “outcome” value turn out when CC(=O)N1CCN(NC(=O)c2ccc(F)cc2)CC1 was run?
The value was “inactive”.

With COC(=O)CC1(O)C(=O)Nc2ccccc21 (stereo not drawn) as the compound, how does the “activity, negative = inhibition” value read?
Its value is -9.24% (inactive).

For CCCn1cnc2c(NCc3ccccc3)nc(N[C@H](CC)CO)nc21, which “activity, negative = inhibition” value is on record?
Its value is 4.44% (inactive).

COc1cc2c(cc1O)C1(Cc3ccc4c(c3C1=O)OCO4)N(C)CC2 (stereo not drawn) was tested. Which “activity, negative = inhibition” value did it give?
The value was 3.76% [at 27.7 µM] (inactive).

How did the “activity, negative = inhibition” value turn out when C=C1CCC2[C@@](C)(C=O)CCC[C@]2(C)[C@H]1CC/C(C)=C/CO (stereo partly drawn) was run?
Its value is -11.2% (inactive).

With C/C=C(\C)C(=O)OC[C@H]1O[C@H](O[C@H]2O[C@H](CO)[C@@H](OC(=O)/C(C)=C/C)[C@H](O)[C@H]2O[C@@H]2O[C@H](CO)[C@@H](O)[C@H](O)[C@H]2O)[C@H](O[C@@H]2O[C@H](CO)[C@@H](O)[C@H](O)[C@H]2O)[C@@H](O)[C@@H]1O as the compound, how does the “outcome” value read?
The value was “inactive [at 15.3 µM]”.

For C/C=C(\C)C(=O)O[C@@H]1CC2[C@@H](CC=C3C[C@@H](O[C@H]4C[C@H](OC)[C@H](O[C@H]5C[C@H](OC)[C@H](O[C@H]6C[C@H](OC)[C@H](O[C@H]7C[C@@H](OC)[C@H](O[C@@H]8O[C@H](CO)[C@@H](O)[C@H](O)[C@H]8O)[C@@H](C)O7)[C@@H](C)O6)[C@@H](C)O5)[C@@H](C)O4)CC[C@@]32C)[C@@]2(O)CC[C@H](C(C)=O)[C@@]12C (stereo partly drawn), which activity, negative = inhibition is on record?
The activity, negative = inhibition was -14% [at 9.52 µM] (inactive).

With CC1CCC2C(C(=O)O)=CC3CC(C)(C)CC132 (stereo not drawn) as the compound, how does the “outcome” value read?
The value was “inactive”.

COc1ccc(/C=C/C(=O)O[C@@H]2[C@@H](O)[C@H](C)O[C@@H](OC3C4C=COC(O[C@@H]5O[C@H](CO)[C@@H](O)[C@H](O)[C@H]5O)C4C4(CO)OC34)[C@@H]2O)cc1OC (stereo partly drawn) was tested. Which “activity, negative = inhibition” value did it give?
The value was 1.34% [at 15.3 µM] (inactive).

CCC(C)C(=O)O[C@@H]1[C@@H](O)[C@@H](O[C@H]2O[C@H](CO)[C@@H](O)[C@H](O)[C@H]2O)O[C@H](CO)[C@H]1O (stereo partly drawn) was tested. Which “outcome” value did it give?
Its value is “inactive [at 27.7 µM]”.

For C=C1C(=O)OC2CC(C)=C(C(C)CCCO[C@@H]3O[C@H](CO)[C@@H](O)[C@H](O)[C@H]3O)C(O)C12 (stereo partly drawn), which “outcome” value is on record?
Its value is “inactive [at 27.7 µM]”.

How did the “outcome” value turn out when CCC(C)(O)C(O)C(=O)OCc1ccc(O[C@@H]2O[C@H](CO)[C@@H](O)[C@H](O)[C@H]2O)cc1 (stereo partly drawn) was run?
Its value is “inactive [at 27.7 µM]”.

With C/C=C(\C)C(=O)O[C@@H](C)[C@H]1CC[C@]2(O)C3CCC4C[C@@H](OC5CC(OC)C(OC6CC(OC)C(OC7CC(OC)C(OC8OC(C)C(OC9OC(CO)C(O)C(O)C9O)C(OC)C8O)C(C)O7)C(C)O6)C(C)O5)CC[C@]4(C)C3[C@H](O)[C@@H](O)[C@]12C (stereo partly drawn) as the compound, how does the outcome read?
Its outcome is “inactive [at 9.52 µM]”.

Which “activity, negative = inhibition” value does the source give for CC1CCC(=O)CC(O)C(O)CC(=O)O1 (stereo not drawn) here?
The value was -24% (inactive).

How did the “activity, negative = inhibition” value turn out when CC1=C(C)C(=O)OC(C(C)(O)C2CCC3C4CC=C5CC(OC6OC(COC7OC(CO)C(O)C(O)C7O)C(O)C(O)C6O)CC(O)C5(C)C4CCC32C)C1 (stereo not drawn) was run?
Its value is -5.12% [at 15.3 µM] (inactive).

With COc1ccc(C(O[C@@H]2O[C@H](CO)[C@@H](O)[C@H](O)[C@H]2O)C(CO)Oc2ccc(/C=C/CO)cc2OC)cc1O (stereo partly drawn) as the compound, how does the “outcome” value read?
The value was “inactive [at 27.7 µM]”.

With CO[C@@H](Cc1ccc(OCCc2nc(-c3ccccc3)oc2C)c2ccsc12)C(=O)O as the compound, how does the “outcome” value read?
The value was “inactive”.

For CC(=O)c1c(C)cc(O)cc1O[C@@H]1O[C@H](CO)[C@@H](O)[C@H](O)[C@H]1O, which “activity, negative = inhibition” value is on record?
Its value is 1.45% [at 27.7 µM] (inactive).

Which “outcome” value does the source give for CC1[C@@H](O)[C@@H](O)C2[C@]3(C)C(C[C@H]4OC(=O)[C@H](O)[C@]1(O)[C@@]24C)C(C)(O)C[C@H](O)[C@H]3O (stereo partly drawn) here?
Its value is “inactive [at 27.7 µM]”.

For COc1ccc2c(c1)OC[C@]1(O)c3cc4c(cc3O[C@H]21)OCO4, which “activity, negative = inhibition” value is on record?
The value was 3.73% [at 27.7 µM] (inactive).

For COC(=O)C1=CO[C@@H](O[C@@H]2O[C@H](CO)[C@@H](O)[C@H](O)[C@H]2O)[C@@H]2[C@@H](C(=O)OC)[C@@H](O)C(O)[C@H]12 (stereo partly drawn), which “outcome” value is on record?
The value was “inactive [at 27.7 µM]”.

With CC(=O)O[C@H]1[C@H](Oc2ccccc2COC(=O)C2(O)C=CCCC2=O)O[C@H](CO)[C@@H](O)[C@@H]1O (stereo partly drawn) as the compound, how does the “activity, negative = inhibition” value read?
The value was -10.8% [at 27.7 µM] (inactive).

With CCOc1ccc(C(Nc2ccccn2)c2ccc3ccc(C)nc3c2O)cc1C (stereo not drawn) as the compound, how does the “activity, negative = inhibition” value read?
The value was -13.8% (inactive).

With COc1ccc(C2=CC(=O)OC2Cc2ccc(O)cc2)c(O)c1 (stereo not drawn) as the compound, how does the “outcome” value read?
Its value is “inactive [at 27.7 µM]”.

Reference: PubChem BioAssay (NCATS)
